# Bioassay records (PubChem)
# D1 agonist: agonists of human D1 dopamine receptor | activation, % at 2 µM | 360,000 compounds, 1% hits | AID 504660 | P21728 | HEK293 T-REx D1 cells, calcium flux, agonist mode
# Target sequence (P21728 whole entry, looked up): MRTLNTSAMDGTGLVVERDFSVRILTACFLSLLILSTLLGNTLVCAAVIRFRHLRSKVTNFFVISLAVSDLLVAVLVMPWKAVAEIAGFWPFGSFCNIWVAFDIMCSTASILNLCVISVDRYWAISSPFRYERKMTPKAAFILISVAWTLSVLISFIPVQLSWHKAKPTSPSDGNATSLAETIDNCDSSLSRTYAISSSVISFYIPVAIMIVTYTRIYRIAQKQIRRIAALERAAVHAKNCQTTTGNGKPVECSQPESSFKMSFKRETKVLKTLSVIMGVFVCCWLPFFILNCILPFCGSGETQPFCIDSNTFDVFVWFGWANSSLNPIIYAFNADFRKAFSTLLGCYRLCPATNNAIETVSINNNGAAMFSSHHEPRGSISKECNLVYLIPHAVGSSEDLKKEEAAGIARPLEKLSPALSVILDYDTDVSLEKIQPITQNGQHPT
#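 Inducible HEK293 T-REx D1 cells, force-coupled to calcium signalling, were plated at 4000 cells/well with tetracycline and held overnight at 30 C. After no-wash calcium dye loading, compound-evoked calcium rise over 180 s flagged agonists.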
# D1 PAM: potentiators of human D1 dopamine receptor. potentiation, % at 10 µM. 360,000 compounds, 0.036% hits. P21728. HEK293 TREx D1 cells, calcium flux, dopamine EC20 potentiation; in the data active means potentiation above about 30%
# TRHR PAM: allosteric enhancers of human TRH receptor. 360,000 compounds, 0.66% hits. AID 493056. TRHR cells, fluo-8 calcium fluorescence, EC20 TRH enhancement. P34981. enhancement, % at 2 µM; in the data active means enhancement above about 30%
#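 Enhancer read-out: after compound pinning and an initial kinetic agonist-mode read, an EC20 of TRH (10 nM final) was injected and fluo-8 calcium signal (Ex 480/Em 530) followed at 1 s/cycle for 100 cycles in TRHR-expressing cells.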
# GRP78 ERSR act: ER stress response induction in glioma. U87-MG GRP78 promoter luciferase reporter, 16 h. Potency, µM, most hits filed as activators. 420,000 compounds, 0.02% hits. AID 602332; active means well fitted activation curve with a large enough effect; further: series mostly up to about 76 µM; nearly all actives have a fitted effect of over 35% in size
#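 Stably transfected U87-MG human glioma cells carrying a GRP78-based luminescent sensor were seeded at 1000 cells/well, pin-dosed with compounds and incubated 16 h. Luciferase reagent was then added, and end-point luminescence was read after 10 min at room temperature.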
# TRHR agonist: TRH receptor (human) agonism; activation, % at 2 µM; 360,000 compounds, 0.18% hits; TRHR cells, calcium flux fluo-8, FDSS agonist mode; P34981; AID 493084
#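 In this calcium-flux screen, cells bearing human TRHR are dye-loaded with fluo-8, baselined for 10 cycles, then exposed to library compounds; positive kinetic calcium responses during the agonist phase mark hits, with TRH as control.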
# D1 antag: blocks dopamine activation of the human D1 receptor; P21728; HEK293 TREx D1 cells, calcium flux, dopamine EC80; stronger effect = lower value; activity change, negative = inhibition, % at 10 µM; 360,000 compounds, 3.2% hits; in the data active means activity change below about -30%
#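 Tetracycline-induced HEK293 T-REx cells with force-coupled D1 receptor were loaded with a no-wash calcium dye. Compound was added after a 10 s baseline and read kinetically for 180 s; EC80 dopamine was then added and calcium flux followed another 180 s.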
# A number is an active result; i = inactive; nt = no result shown. An excerpt weighted towards active compounds, which were near 4% of everything screened. Unless noted, no stated cut-off is given here; in the data, active means activation above about 30%; inactive means the rest.
SMILES,D1 agonist,D1 PAM,TRHR PAM,GRP78 ERSR act,TRHR agonist,D1 antag
Cc1sc2nc(C)n(/N=C/c3ccccc3O)c(=O)c2c1C,i,i,i,i,i,i
COc1ccc(NC(=O)CSc2ccccn2)cc1OC,i,i,i,i,i,i
COc1ccc(NC(=S)NC2CC3CCC(C2)N3Cc2ccco2)cc1 (configuration not stated),i,i,i,i,i,-64
CCNC(=S)N(CCc1c(C)[nH]c2ccc(Cl)cc12)Cc1cccnc1,i,i,i,i,i,-43
CCCCCOc1ccc(Cn2c(=O)oc3ccc(C)cc32)cc1OC,i,i,i,i,i,i
OC(CNCCc1ccc(Cl)cc1)COc1ccc2ccccc2c1 (configuration not stated),33,i,i,i,i,i
CCOc1ccccc1NC(=O)Cn1cc(C(=O)c2cccc(OC)c2)c(=O)c2ccc(C)nc21,i,i,i,i,i,i
COc1ccc(C2C(C(=O)c3cccs3)=C(O)C(=O)N2c2nnc(C)s2)cc1OC (configuration not stated),77,i,i,i,193,i
O=S(=O)(NCCSc1nc2ccccc2o1)c1ccccc1,i,i,i,i,i,-33
Cc1ccc(S(=O)(=O)CCC(=O)OCC(=O)c2ccc(C)c(C)c2)cc1,i,i,i,i,i,-30.6
Cc1nc2c(c(C)nn2C(C)(C)C)c(C)c1CCC(=O)Nc1ccc(Br)cc1Br,i,i,i,i,i,i
O=[N+]([O-])c1ccc(CN2CCC(Cc3ccccc3)CC2)cc1,i,i,i,i,i,i
O=C1/C(=C\c2ccco2)SC(=S)N1c1ccc(O)cc1,i,i,i,i,i,-31
Cc1oc(-c2ccc(Cl)cc2)nc1CN1CCC(C(=O)N2CCc3ccccc3C2)CC1,i,nt,i,i,i,i
C/C(=C\COc1c2ccoc2cc2oc(=O)ccc12)CCC(O)C(C)(C)O (configuration not stated),nt,nt,nt,i,nt,nt
CCc1ccc(C2CC(=O)Nc3c2c(=O)n(C)c2ncnn32)cc1 (configuration not stated),i,i,i,i,i,-39
COc1ccc(NC(=O)CSc2n[nH]c(-c3ccccn3)n2)cc1,i,i,i,i,i,-65
COc1ccccc1-c1cnc(C(O)c2ccc(F)cc2C)[nH]1 (configuration not stated),nt,nt,nt,i,nt,nt
CN(C)c1ccc(-c2nc(-c3ccccn3)no2)cc1[N+](=O)[O-],i,i,i,i,i,-38.6
CCN1/C(=C/C(C)=O)Sc2ccc(OC)cc21,i,i,i,i,i,i
CCCCCCCCCCN1CCOCCOCCN(CCCCCCCCCC)CCOCCOCC1,nt,nt,nt,i,nt,nt
CCc1ccccc1NC(=O)CN1CCCN(Cc2cc(C)ccc2C)S1(=O)=O,33,i,i,i,i,i
CCCN(CCC)S(=O)(=O)c1ccc(NC(=O)c2cc(C(=O)OC)cc([N+](=O)[O-])c2)cc1,i,i,i,i,i,-38
CCCNC(=O)C1(C)CCN1C(=O)Cc1ccc(C(C)(C)C)cc1 (configuration not stated),nt,nt,nt,i,nt,nt
CO[C@H]1COC(=O)C/C=C\[C@H](C)[C@@H](OC)COC(=O)[C@H](C)COC(=O)C/C=C\[C@@H]1C,nt,nt,nt,i,nt,nt
SMILES,D1 agonist,D1 PAM,TRHR PAM,GRP78 ERSR act,TRHR agonist,D1 antag
COc1ccc(N(CC(=O)Nc2ccc3c(c2)OCCO3)S(=O)(=O)c2c(C)nn(C)c2C)cc1,i,i,i,i,i,-30
Cc1cccc(NC(=S)NC2CC3CCC(C2)N3Cc2ccco2)c1 (configuration not stated),i,i,i,i,i,-67
COc1cccc2nccc(/C=C/c3ccc(N(C)C)cc3)c12,nt,nt,nt,i,nt,nt
CC(=O)c1ccc(NC(=O)COc2ccccc2C(=O)Nc2ccccc2)cc1,i,i,i,i,i,-60.7
O=C(C[n+]1cccc2cccc(O)c21)c1ccc(F)cc1,nt,nt,nt,i,nt,nt
COC(=O)C/C=C\[C@@H](C)[C@@H](/C=N\O[C@@H](C)c1cn([C@H]2COC[C@H]2O)nn1)OC,nt,nt,nt,i,nt,nt
Cc1cccc(OCC(=O)N(Cc2cccc(Cl)c2)Cc2ccco2)c1C,31,i,i,nt,i,i
N#CC1=C(N)Oc2cc(O)c(Cl)cc2C1c1ccccc1F (configuration not stated),165.6,i,i,i,55.3,i
c1ccc(Cc2ccc(OCCCNC3CCCC3)cc2)cc1,56,i,i,nt,i,i
CN(CC(=O)Nc1ccccc1Cl)C(=O)COC(=O)c1ccc(Cl)cc1[N+](=O)[O-],i,i,i,i,i,-41.9
Oc1[nH]c(=S)sc1/C=C1\C(c2ccccc2)=Nc2ccccc21,38,i,i,i,i,i
Cc1cccnc1-c1cccc2c1OC(CNC(=O)C1CCCc3c1[nH]c1ccccc31)C2 (configuration not stated),nt,nt,nt,i,nt,nt
CO[C@H]1C[C@@H]2CC[C@@H](C)[C@@](O)(O2)C(=O)C(=O)N2CCCC[C@H]2C(=O)O[C@H]([C@H](C)C[C@@H]2CC[C@@H](OCCO)[C@H](OC)C2)CC(=O)[C@H](C)/C=C(\C)[C@@H](O)[C@@H](OC)C(=O)[C@H](C)C[C@H](C)/C=C/C=C/C=C/1C,nt,nt,nt,i,nt,nt
COc1cc2c3nnc(-c4ccccc4)c-3cn(Cc3ccccc3F)c2cc1OC,i,i,i,i,i,i
CCOc1ccccc1N(CC(=O)O)S(=O)(=O)c1ccccc1,i,i,i,i,i,i
CC(C)(C)n1ncc2c(=O)n(Cc3ccc(SC(F)(F)F)cc3)cnc21,nt,nt,nt,i,nt,nt
CCOC(=O)c1ccc(CN(Cc2ccc(C)cc2)S(=O)(=O)c2ccc(F)c(C(=O)Nc3ccc(C)c(F)c3)c2)cc1,i,i,i,i,i,-46
CC(C)c1c(C(=O)NCc2ccccn2)cnn1-c1nccc(-c2ccccc2F)n1,nt,nt,nt,i,nt,nt
Cc1ccc(CC(=O)Nc2nccs2)cc1C,i,i,32.4,i,i,i
CC(C)CO/N=C1/C[C@@H](O)[C@@H](O)[C@@H]2[C@@H]3C(=O)N(C(C)(C)C)C(=O)[C@H]3CC[C@@H]12,nt,nt,nt,i,nt,nt
NS(=O)(=O)c1ccc(-n2nncc2C23CC4CC(CC(C4)C2)C3)cc1,i,i,i,i,i,-91
COc1cc2nc(N3CCCN(C)CC3)nc(NC3CCN(C)C3)c2cc1OC (configuration not stated),nt,nt,nt,i,nt,nt
Cc1ccc(NS(=O)(=O)c2cc(C(=O)N3CCN(CCO)CC3)ccc2C)cc1,i,i,i,i,i,i
COc1ccc(NC(=O)N2CCCc3ccccc32)cc1OC,i,i,i,i,i,-55
CS(=O)(=O)c1ccc2nc(NC(=O)Nc3cccc(Cl)c3)sc2c1,34,i,i,i,i,i
Cc1ccc(Nc2sc(C(=O)c3ccc(F)cc3)c(N)c2S(=O)(=O)c2ccc(C)cc2)cc1,79,i,i,i,i,-30
CCOc1ccc(NC(=O)NCc2cccn2Cc2ccccc2)cc1,i,i,i,i,i,i
CCCNC(=O)Cn1nc(C(F)(F)F)c2c1CCCC2,i,i,i,i,i,i
